Measurements as given in PubChem BioAssay AID597 (National Center for Advancing Translational Sciences (NCATS), 2007).
Among all 68,000 compounds or so, about 60 (0.09%) were called active. Calls follow the shape of the dose curve; as a rule, active = well fitted curve in the direction sought with a large enough effect; inconclusive = small, poorly fitted or top-dose-only effect; inactive = flat fitted curve, though single readings scatter. Only a sample is shown.

assay: qHTS Assay for Epigenetic Modulators; conditions: mouse C127i GFP locus derepression, cytometry, 30 h; series mostly up to 46.1 µM; also: % of control where 0% means no effect
From the text: NIH Molecular Libraries Screening Centers Network [MLSCN] NIH Chemical Genomics Center [NCGC] MLSCN Grant: 1 X01 MH079860-01 Assay Provider: Elisabeth D. Martinez, University of Texas SW Medical Center NCGC Assay Overview: The Locus Derepression assay detects the derepression of a GFP reporter that is stably integrated in a region of the genome of murine c127i mammary cells that is presumably silenced. GFP transcription in this construct is controlled by a CMV promoter, which normally is strong and constitutively active. However, this line was selected for lack of constitutive expression of the GFP protein. GFP production can be induced by incubating the cells with histone deacetylase or DNA methyltransferase inhibitors. Compounds that cause derepression of the locus to express GFP are identified by enumerating GFP positive cells using a laser-scanning microplate cytometer. For further details of this screen and follow-up characterization, see R.L. Johnson, W. Huang, A. Jadhav, C.P. Austin, J. Inglese, E.D. Martinez, A Quantitative High-Throughput Screen Identifies Potential Epigenetic Modulators of Gene Expression, Analytical Biochemistry (2008) 375(2):237-48.
NCGC Assay Protocol Summary: Two hundred and fifty cells in 5 uL per well were dispensed into black, clear-bottom 1536-well plates. Twenty-three nL compound was transferred to the assay plate and cells were incubated 30 hours at 37 C. Medium was removed, cells were washed two times with PBS, and GFP-positive cells were enumerated as fluorescent objects between the sizes of 20 to 120 um width and depth using an Acumen Explorer. Keywords: NIH Roadmap, MLSCN, MLI, MLSMR, qHTS, NCGC, qHTS, HDAC, DNMT, HAT, DNA methyltransferases, histone acetyl transferases, histone deacetylases

GFP derepression (activation), inactive:
Fc1ccccc1OCCCCn1cncn1
O=[n+]1c2c(n([O-])c3cc(Br)ccc31)CCC2
COC(=O)[C@H]1[C@H]2C[C@H]3c4[nH]c5ccccc5c4CCN3C[C@@H]2CC[C@@H]1O
CCOC(=O)c1cc2occc2n1CC(=O)N1CCN(C(=O)c2ccco2)CC1
Cc1cc2c(cc1C)NC1=C(N2)O[C@H](c2c[nH]c3ccc(COc4ccccc4)cc23)C1=O 2.2% [at 9.22 µM]
NC(=NC(=O)c1ccccc1)C1=C(O)CCC1=O
COc1ccc(-n2c(SC)nc(O)cc2=O)cc1
O=C(CSc1ncccn1)NC(=O)NCc1ccccc1
NCCCNCCCCN(CCCN)/[N+]([O-])=N/O
Cn1cccc1C(=O)N1CCC[C@@]2(CCN(Cc3nccs3)C2)C1 4.6% [at 9.22 µM]
COCCn1c(=O)c(-c2ccccc2)nc2cnc(N3CCOCC3)nc21 -2.7% [at 9.22 µM]
Cn1c(=NC(=O)CSCC(=O)N2CCOCC2)sc2ccccc21
Cc1ccc2[nH]c(=O)c(COC(=O)c3ccccn3)cc2c1
CCOC(=O)c1[nH]c2ccc(C)cc2c1N=C(C)N(C)C
Cc1cc(C(=O)CC#N)c(C)n1CC(F)(F)F
Cc1ccc(NC(=O)c2cccc(N(C)C)c2)cc1NC(=O)c1ccc(O)cc1
CCON=C1C(C)(C)C(C)(C)C(C)(C)C1(C)C 6.6% [at 9.22 µM]
Cc1ccc(S(=O)(=O)N(C)CC(=O)N2CCc3ccccc32)cc1
COc1cccc(-c2cc(NCCc3c[nH]c4ccc(OC)cc34)ncn2)c1 5.1% [at 9.22 µM]
CC(C)c1ccc2c(c1)c(SC(C)(C)C)c(CC(C)(C)C(=O)O)n2Cc1ccc(Cl)cc1
C#CCCCCCCCCCCCCCCCC(=O)O
N#CCCn1c(=O)c(-c2cc(F)cc(F)c2)nc2cnc(Oc3ccccc3)nc21 -4.9% [at 9.22 µM]
CCOc1cccc(NC(=O)CC#N)c1
O=C1c2ccccc2C(Nc2ccc3c(c2)OCCO3)N1Cc1ccco1 (stereo not drawn)
CCNCCCNCCCNCCCNCC
N#CC1=C(SCc2ccccc2)NC(=O)C(C#N)C12CCCC2 (stereo not drawn)
O=C(c1cccc(F)c1)N1CCC2(CC1)CCN(c1ccccc1)CC2 -1.6% [at 9.22 µM]
COc1ccc(OCC(=O)OCC(=O)Nc2ccc(S(=O)(=O)N3CCCCC3)cc2)cc1
O=S(=O)(O)c1ccc(O)c2ncccc12.O=S(=O)(O)c1ccc(O)c2ncccc12.[Zn] 2.3% [at 9.22 µM]
Cc1cccc(CNc2ccnc(-c3cccnc3)n2)c1 0% [at 9.22 µM]
N#CCCN1CCN(S(=O)(=O)c2ccc(S(=O)(=O)NC3CCCCC3)cc2)CC1
Cc1ccc(-c2nn(CC(C)(C)C)c3ncnc(N)c23)cc1
CCn1c(Cc2ccccc2)nnc1SCC(=O)Nc1ccccc1
CCc1c(C)[nH]c(=S)c(C#N)c1C
COc1ccc(C)cc1NC(=O)CSc1nc(SC)ns1
CN(C)c1cc[n+](Cc2ccccc2)cc1
Nc1nnc(C2CCCC2)s1
CN(c1nc2ccccc2n2c(-c3ccco3)nnc12)S(=O)(=O)c1ccccc1
CN1CCN(CC(O)COCc2ccc3c(c2)OCO3)CC1 (stereo not drawn)
Cn1c(=O)c2cn(-c3cccc4ccccc34)cc2n(C)c1=O
CC(C)NC(=O)N1CC[C@@]2(CCCN(C(=O)c3cccc(F)c3)C2)C1 -0.9% [at 9.22 µM]
CC(=O)c1ccc(Oc2cc(C)nc(-n3nc(C)cc3C)n2)cc1
Cc1ccc(-c2nn(-c3ccccc3)cc2CN(Cc2ccccc2)C(=O)CCC(=O)O)o1
COc1ccc(N2CCN(Cc3cc(=O)oc4ccc5ccccc5c34)CC2)cc1
O=C(NCCCNC(=O)NC1CCCCC1)NC1CCCCC1
FC(F)(F)c1cccc(Nc2ncnc3ccccc23)c1
O=C1C2(c3ccccc3)CN(CCCO)CC1(c1ccccc1)CN(CCCO)C2
COC(=O)c1sc(=S)n(-c2ccccc2)c1N
CCCN1C(=O)C(NC(C)=O)c2cc(OC)ccc21 (stereo not drawn)
O=C(NCCc1ccco1)c1nn(Cc2ccccc2)c(=O)c2ccccc12
CC(C)(C)C(=O)CCN1C(=O)C2(OCCO2)c2ccccc21
CCC(C(=O)OCCN(CC)CC)c1ccccc1 (stereo not drawn)
Cc1cc(C)c2nc3c(c([C@H](O)[C@@H]4CCCCN4)c2c1)CC/C3=C/c1ccc(Cl)cc1 0% [at 9.22 µM]
CC1=CC(C)(C)N(C(=O)CSc2nnc(-c3ccccc3)o2)c2ccc(C)cc21
O=C(O)c1ccc(NS(=O)(=O)c2cccc3nsnc23)cc1
COc1ccccc1C(=O)NCCn1cc(SCC(=O)NCc2ccco2)c2ccccc21
O=C(Cn1[nH]c(=O)c2ccccc2c1=O)Nc1cccc(-c2nnc3n2CCCCC3)c1
COc1ccc(NC(=O)c2c(C)oc3c2CCCC3)cc1
CS(=O)(=O)N1CCC[C@@]2(CCN(c3ccncc3)C2)C1 0% [at 9.22 µM]
O=C(O)c1ccc(NC(=O)c2cccs2)cc1
O=C(Nc1ccc(Cl)cc1)c1ccsn1
COc1ccc(C2C3=C(CC(C)(C)CC3=O)Oc3ncn4nc(-c5cccnc5)nc4c32)cc1OC (stereo not drawn)
CN1CCN2c3ccccc3Cc3ccccc3[C@@H]2C1
O=C(CCCn1c(SCC(=O)c2ccc(F)cc2)nc2ccccc2c1=O)NCc1ccco1
COC(=O)[C@H](C)NC(=O)Nc1ccc(OC(F)(F)F)cc1
COC(=O)c1cnn2c(C(F)(F)F)cc(-c3ccco3)nc12
COc1ccc(-c2nnc(SC(=O)N3c4ccccc4Sc4ccccc43)o2)cc1
COc1ccccc1-c1nc(NCc2cccs2)c2ccccc2n1 0% [at 9.22 µM]
O=c1oc2c(CN3CCCCC3)c(O)ccc2c2c1CCCCC2
COc1ccc(C2N=C(N)N=C(N)N2c2ccccc2)cc1OC (stereo not drawn)
O=C(O)COc1c(Cl)cc(Cl)c2cccnc12 5.8% [at 9.22 µM]
CCn1c(SCC(=O)Nc2ccc3c(c2)OCCO3)nc2c(c1=O)SC(C)C2 (stereo not drawn)
Cn1c(=S)c2[nH]c(SCCCc3ccccc3)nc2n(C)c1=O -3.4% [at 9.22 µM]
COc1cccc(Cn2c(=O)c(-c3ccccc3)nc3cnc(OC)nc32)c1 10.8% [at 9.22 µM]
CCCC(C(=O)OCCN(CC)CC)(c1ccccc1)c1ccccc1
O=C(OCCN1CCOCC1)C1(c2ccccc2)CCCCC1
O=C(c1cc(C(F)(F)F)cc(C(F)(F)F)c1)N1CCC2(CCCN(Cc3ccncc3)C2)CC1 2.2% [at 9.22 µM]
O=C(O)CCC(=O)Nc1ccc(N2CCOCC2)cc1
COCCn1c(=O)c(-c2cc(F)cc(F)c2)nc2cnc(N3CCNCC3)nc21 -0.5% [at 9.22 µM]
CN(C)C(=O)c1ccc(-c2cncnc2Nc2ccccc2)cc1 5.7% [at 9.22 µM]
COc1ccc(NC(=O)CSc2nnc(-c3cccs3)n2Cc2ccco2)cc1OC
CCOC(=O)N1CCN(C(=O)c2n[nH]c(=O)c3ccccc23)CC1
CC(=O)Nc1ccc(S(=O)(=O)N2CCSCC2)cc1
CCOc1ccc(NS(=O)(=O)c2ccc(OCC(=O)NCCCOC)cc2)cc1
COc1ccc(C(=O)N/N=C2/C(=O)c3c(C)cc(C)cc3CC2(C)C)cc1 3.4% [at 9.22 µM]
N#Cc1cc2[nH]c(=O)c(=O)[nH]c2cc1[N+](=O)[O-]
N/C(=N\c1nc2ccccc2o1)NC(=O)C(Cc1ccccc1)N1C(=O)c2ccccc2C1=O (stereo not drawn)
CCCNS(=O)(=O)c1ccc(CCC(=O)NCc2cccnc2)cc1
Cc1nc2ccc(S(=O)(=O)NCC(=O)NCCN3CCCCC3C)cc2s1 (stereo not drawn)
N#Cc1cccc(-c2nc3cnc(N4CCNCC4)nc3n(C3CC3)c2=O)c1 -5% [at 9.22 µM]
COc1ccc(C2OC(=O)CC2C(=O)NC(C)C)cc1 (stereo not drawn)
O=C(NCC12CC3CC(C1)CC(CNC(=O)N1CCCC1)(C3)C2)N1CCCC1
C[C@]1(O)CC[C@H]2[C@H]3CC=C4N5CCN=C5CC[C@@]4(C)[C@H]3CC[C@@]21C -3.4% [at 9.22 µM]
COCCn1c(=O)c(C)nc2cnc(N(C)C)nc21 2.3% [at 9.22 µM]
CN1CCCc2cc(C#N)c(=O)[nH]c21
CCCc1[nH]nc2c1C(c1ccc(OC(=O)c3ccco3)cc1)C(C#N)=C(N)O2 (stereo not drawn)
CCCCOc1ccc(-c2nnc(-c3ccco3)o2)cc1
CC(C)NC(=O)N1CC[C@@]2(CCCN(C(=O)c3cccn3C)C2)C1 2.2% [at 9.22 µM]
O=S(=O)(NCc1ccc2c(c1)OCO2)c1cccc2nsnc12
COc1ccc(CNC(=O)c2c(C)cc(=O)oc2C)cc1OC
Cc1cccc(CC(=O)Nc2c3c(nn2-c2cccc(Cl)c2)CS(=O)C3)c1 (stereo not drawn)
Cc1nn(C)c(C)c1S(=O)(=O)N1CCc2ccccc21
Cc1nc2cnc(N3CCNCC3)nc2n(CCc2ccccc2)c1=O 8.1% [at 9.22 µM]
